In all, about 25,000 sequences were measured (“ln(normalized median fluorescence intensity)”: median about 9.3, highest 2% from about 10 on). The sample holds the highest values, similar sequences and a random draw of the others, so the mix is not that of the screen.
Tested on: PF3D7_0420300 AP2 domain 1 (GST-tagged)
Assay: gcPBM binding intensity (ln(normalized median fluorescence intensity)); higher = stronger DNA binding
In short: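 Alexa488 anti-GST antibody, scanned at 488 nm, detected GST-tagged P. falciparum DNA-binding domains that had been expressed in E. coli and incubated for 1 h on an Agilent 4 × 180k array. The array carried primer-extended double-stranded 36-bp intergenic genomic probes and negative controls. Binding intensity is the highest Masliner-normalised natural-log median intensity across replicate spots of either orientation of each probe.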

Going from “TTATACTGTTTCAGAAAAATAAAGAATGAAAGTATT [XGTACX_negctrl_site230]” to “TGTAGAAATGGGTGCACACACATATAAAATCTATAT [CACACA_site7224]”, the “gcPBM binding intensity (ln)” value rises from 9.23 to 9.66.

Compared with “TTTCAAAATGTGTAAAATAAAAATAATATCATTACA [TGCATGCA_negctrl_site521]”, “ATTTTCTTTTCCATAGTGCAATATAATTATCCATCA [GTGCAC_site9547]” is higher in “gcPBM binding intensity (ln)” value: 9.08 for the first, 9.29 for the second.

First: TTTTTTATATATGTGTGTGTGTGTGTGTCAAGTTTA [GTGCAC_negctrl_site460]
Second: AATTTTTTTTTTTTTTTTTTTTATATATGTGTGTGT [XGTACX_negctrl_site129]
The “gcPBM binding intensity (ln)” value of the first is higher: 10.3 for the first, 9.74 for the second.

First: TGTGTCAAGTTTAATAAACGCATATAATATATATGA [CACACA_negctrl_site607]
Second: TATATAAATATTCGTAGTACAATACAATTATAAGTA [XGTACX_site3068]
The “gcPBM binding intensity (ln)” value of the first is lower: 8.93 for the first, 9.15 for the second.

Compared with “AACTAATAAAAAAAAAAAACATTAAACAGGACAAAT [XGTACX_negctrl_site287]”, “AAAATATATACACAAACATGCATATAATAAATAAAT [TGCATGCA_site711]” is lower in “gcPBM binding intensity (ln)” value: 9.78 for the first, 9.48 for the second.

Compared with “AACATATAAAAATATGCACACACAGGAATACAAACA [CACACA_site8127]”, “AAAATATAATATAATGCACACATAAAACAAAAAAAA [CACACA_site8989]” is lower in “gcPBM binding intensity (ln)” value: 10.3 for the first, 9.74 for the second.

First: AAAATATAATATAATGCACACATAAACAAAAAAAAA [CACACA_site8161]
Second: CATATAAAAATATGCACACACAGGAATACAAACATA [CACACA_site684]
The “gcPBM binding intensity (ln)” value of the first is lower: 9.78 for the first, 10.2 for the second.

Compared with “AATATAATATAATGCACACATAAACAAAAAAAAAAT [CACACA_site1304]”, “TATATATATATGTGTAGTACAACAAATATGAAAAAT [XGTACX_site4059]” is lower in “gcPBM binding intensity (ln)” value: 9.89 for the first, 9.54 for the second.

Going from “AAGAATATTTTTTTCTGTACATATAATTTATATACG [XGTACX_site5801]” to “TATTAATACAGACACACACACACACTAATTAAAATA [CACACA_site7967]”, the “gcPBM binding intensity (ln)” value rises from 9.13 to 10.1.

Compared with “ATTTATATATATCATACACACTAATATGTATATTAT [CACACA_site5816]”, “GGGAAATATTGAAACACACACGAACGCACGTATTTC [CACACA_site6258]” is higher in “gcPBM binding intensity (ln)” value: 9.42 for the first, 9.54 for the second.

First: ATTTATTTATCAAATATTATCTTAAAAAAAAAAGAA [CACACA_negctrl_site1345]
Second: ACAAATGGAACTCCTACAAAAAATTTCCATAATATT [XGTACX_negctrl_site132]
The “gcPBM binding intensity (ln)” value of the first is lower: 8.79 for the first, 9.16 for the second.

Going from “TATTAATTCATTTTTTTTTTTTTTTTTTTTTTTTTT [CACACA_negctrl_site1215]” to “CAAAAAATGAAACACACACACACACCCATAAATAAA [CACACA_site1231]”, the “gcPBM binding intensity (ln)” value rises from 9.13 to 10.1.

Going from “TATTTATTAAAACACACACACACACCCACAAAATAA [CACACA_site241]” to “ATTAATAAATAAATGACACACACACCCACAAAAAAA [CACACA_site8839]”, the “gcPBM binding intensity (ln)” value falls from 10.1 to 9.97.

Going from “CCCGAACAAACAAATAAACACACAAAAAAAAATATA [CACACA_site8540]” to “TTTATTAAGAAACACACACACACACCCAAAATAAAA [CACACA_site242]”, the “gcPBM binding intensity (ln)” value rises from 9.63 to 10.

“TAATAAATAAATGACACACACACACCCAAAAAAAAA [CACACA_site2623]” and “GAATAATCCAAACACACACACACACCCGAATAAATA [CACACA_site482]” are the same in “gcPBM binding intensity (ln)” value: 10.2 for the first, 10.2 for the second.

First: TTTATTAATAAACACACACACACACCCAAAATAAAA [CACACA_site7966]
Second: ATAATCCTGAAACACACACACACACCCATAAATAAA [CACACA_site481]
The “gcPBM binding intensity (ln)” value of the first is higher: 10.2 for the first, 10.1 for the second.

Compared with “GTAATTTTATATGGTTGTACATATATATATATATAT [XGTACX_site6659]”, “TAAAATATGGAAATCACACATTTATTAAAATATATA [CACACA_site4623]” is lower in “gcPBM binding intensity (ln)” value: 9.32 for the first, 9.13 for the second.

First: TGTATTAATATGGTAATACACACTAATATACTTTTG [CACACA_site1610]
Second: TTGATTTCATTTTAAGTGCATAACTAATATTATATA [GTGCAC_site9713]
The “gcPBM binding intensity (ln)” value of the first is higher: 9.38 for the first, 9.14 for the second.

Going from “ATTATGAAATATCGTGCACACACGAATAATATAAGA [CACACA_site1294]” to “AAAAAAAAAACAAATGCATGTAATATAAGAATTACA [TGCATGCA_site908]”, the “gcPBM binding intensity (ln)” value falls from 9.42 to 9.27.

Compared with “TACAGACAGAAATGCACACACATATTTATATTTATA [CACACA_site7139]”, “AACAAATACGAACACACACACACACTAAAAAAAAAA [CACACA_site6386]” is higher in “gcPBM binding intensity (ln)” value: 9.75 for the first, 10.2 for the second.

Compared with “AACATATACACGAACACACACACATATAAATAAATA [CACACA_site6380]”, “AGTATACACGAACACACACACACATATATAAATATA [CACACA_site6913]” is higher in “gcPBM binding intensity (ln)” value: 9.96 for the first, 10.3 for the second.

Compared with “CTAAAATACGAACACACACACACATATAAATAAATA [CACACA_site7872]”, “CGAACAAACAAATAAACACACAAAAAAAAATATATA [CACACA_site1825]” is lower in “gcPBM binding intensity (ln)” value: 10.3 for the first, 9.61 for the second.

Compared with “TAACACATAAATAAATATATACATATATATAAAATA [CACACA_negctrl_site375]”, “CATATACACGAACACACACACATATAAATAAATATA [CACACA_site6379]” is higher in “gcPBM binding intensity (ln)” value: 9.36 for the first, 10.1 for the second.

First: AAACAAAAAATATATACACACTAAACATAAAAAAAA [CACACA_site4185]
Second: CATACAGACGAACACACACACATATAAATATAAATA [CACACA_site6443]
The “gcPBM binding intensity (ln)” value of the first is lower: 9.83 for the first, 9.91 for the second.
